TGFb inhibitor = qHTS for Inhibitors of TGF-b; Potency, µM (top dose mostly 46.1 µM), for inactives: at the highest dose activity, negative = inhibition, usual class: inhibitors; 410,000 tested, 1.2% active; AID 588855, 2011; HepG2 CAGA-GFP TGF-b/SMAD3 reporter, GFP fluorescence, 18 h; TGF-beta stimulated, 500 pg/mL final; further: potency means the concentration at half of the fitted maximal effect; on the % scale 0 is the no-effect control and ±100 the full control effect; nearly all actives have a fitted effect of over 65% in size
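HEPG2 CAGA-GFP, 1000 cells/well; 2 h settle, 37 C; cpd via pin tool; TGF-b 500 pg/mL final; 18 h, 37 C; GFP imaging ex488/em500-530; %Activity normalised to -TGF-b and +DMSO controls; CRC fit, curve class.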
HepG2 viability = qHTS for Inhibitors of TGF-b: Cytotox Counterscreen. HepG2 CAGA-GFP viability, ATP luminescence, 18 h. Potency, µM (doses to about 46.1 µM), for inactives: top-dose activity change, negative = cytotoxicity, hits mostly cytotoxic. 410,000 tested, 0.76% active; further: potency means the concentration at half of the fitted maximal effect
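HepG2 CAGA-GFP cells (1000/well, DMEM with 1% FBS) received compound, then TGF-beta at 500 pg/mL final, and were incubated 18 hours at 37 degrees C. Viability was read by CellTiter-Glo luminescence. Media-only wells were set as complete cell-killing and DMSO as no toxicity.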
S-ASM inh = Inhibitors of Secretory Acid Sphingomyelinase (S-ASM): qHTS | Sphingomyelin phosphodiesterase (Homo sapiens), P17405 | placental ASM, HMU-PC fluorogenic substrate, 60 min | Potency, µM (doses to about 57.5 µM), without a hit: at the highest dose activity change, negative = inhibition, most hits filed as inhibitors | 340,000 tested, 0.006% active | AID 504937, 2011; further: potency means the concentration at half of the fitted maximal effect
Target sequence (P17405 47-631 limits assumed): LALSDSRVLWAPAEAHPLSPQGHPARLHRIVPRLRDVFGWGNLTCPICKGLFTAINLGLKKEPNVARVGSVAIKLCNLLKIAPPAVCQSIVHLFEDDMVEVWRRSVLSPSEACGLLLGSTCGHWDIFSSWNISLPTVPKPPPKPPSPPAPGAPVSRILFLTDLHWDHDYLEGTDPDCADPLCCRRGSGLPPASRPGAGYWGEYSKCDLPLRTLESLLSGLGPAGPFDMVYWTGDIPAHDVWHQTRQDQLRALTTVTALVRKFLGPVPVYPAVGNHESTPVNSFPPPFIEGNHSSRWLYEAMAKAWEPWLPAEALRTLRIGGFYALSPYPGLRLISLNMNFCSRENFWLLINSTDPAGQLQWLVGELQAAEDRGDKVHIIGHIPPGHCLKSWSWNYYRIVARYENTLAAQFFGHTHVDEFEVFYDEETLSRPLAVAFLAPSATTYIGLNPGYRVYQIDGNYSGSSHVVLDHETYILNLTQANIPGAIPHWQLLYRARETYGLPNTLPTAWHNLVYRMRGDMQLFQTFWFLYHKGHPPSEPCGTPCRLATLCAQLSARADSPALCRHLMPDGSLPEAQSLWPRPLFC
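Human placenta-derived ASM enzyme was preincubated with compound for 10 minutes at room temperature, then given fluorogenic substrate HMU-PC0 (9 uM final) for 60 minutes at 37 °C; a pH 10 stop preceded fluorescence reading at Ex 386/Em 447 nm.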
TDP1 cell noCPT = qHTS for Inhibitors of human tyrosyl-DNA phosphodiesterase 1 (TDP1): qHTS in cells in absence of CPT. DT40 Tdp1-/- hTDP1 cells, no CPT, ATP luminescence, 48 h. Potency, µM (highest dose often 46.2 µM), for the others: at the highest dose activity change, negative = growth inhibition, hits mostly inhibitors. 420,000 tested, 15% active; further: potency means the concentration at half of the fitted maximal effect; on the % scale 0 is the no-effect control and ±100 the full control effect; nearly all actives have a fitted effect of over 55% in size
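Luminescent ATP content (CellTiter-Glo) served as the growth readout. Knockout chicken DT40 cells expressing human TDP1 were exposed to compounds without camptothecin for a minimum 48 hr at 37 °C.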
IL1B secr inh = qHTS for Inhibitors of Inflammasome Signaling: IL-1-beta AlphaLISA Primary Screen | THP-1 LPS/ATP IL-1B secretion, AlphaLISA, 16 h; hits give low values | 360,000 tested, 4.7% active | AID 743279, 2014 | activity change, % at 57.5 µM; in the data active means activity change below about -50%; inconclusive means mostly about -30% to -49%; further: on the % scale 0 is the no-effect control and ±100 the full control effect
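THP-1 cells pretreated 1 hr with compounds (up to 57.5 uM final), then stimulated with LPS (250 ng/mL final) plus ATP (1.25 mM final); secreted IL-1B measured by AlphaLISA after 16 hr, decreased signal indicating inhibition.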
DT40 TDP1 CPT = qHTS for Inhibitors of human tyrosyl-DNA phosphodiesterase 1 (TDP1): qHTS in cells in presence of CPT; Potency, µM (titrated, usually from 46.2 µM), without a hit: at the highest dose activity change, negative = growth inhibition, hits mostly inhibitors; chicken DT40 Tdp1-/-;hTDP1 cells + 20 nM CPT, ATP luminescence, 48 h; 420,000 tested, 12% active; further: potency means the concentration at half of the fitted maximal effect; on the % scale 0 is the no-effect control and ±100 the full control effect; nearly all actives have a fitted effect of over 55% in size
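Cell growth measured by CellTiter-Glo luminescence after a minimum 48 h, 37 C compound exposure with 20 nM CPT in Tdp1-knockout DT40 cells stably expressing hTDP1, seeded 400/well; qHTS titration format.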
An asterisk follows results filed as active; i = inactive; ? = inconclusive; . = no result given. An excerpt weighted towards active compounds, which were near 19% of everything screened. Unless noted, the call rests on the fitted dose curve; in most records, active means well fitted curve in the direction sought with a large enough effect; inconclusive means small, poorly fitted or top-dose-only effect, or another doubt; inactive means no such curve, though single readings can be large; an effect the other way counts as inactive or inconclusive.

SMILES	TGFb inhibitor	HepG2 viability	S-ASM inh	TDP1 cell noCPT	IL1B secr inh	DT40 TDP1 CPT
CCOCCCNC(=O)C1CCN(C(=O)c2cc3sccc3n2C)CC1	-9%	-34%	.	-18%	.	11%
O=C(NNC(=O)c1ccco1)c1ccc(NS(=O)(=O)c2cccs2)cc1	3%	6%	5%	-14%	-13	-11%
CC(=O)Nc1ccc(N2CCOCC2)c(S(=O)(=O)Nc2ccccc2Cl)c1	-14%	-25%	.	-20%	-3	-13%
CCC(=O)c1ccc(OCC(=O)Nc2ccccc2C(=O)N2CCCCC2)cc1	-10%	-6%	5%	16µM*	-62*	?
Cc1nc(Nc2ccc(Cl)cc2)c2oc3ccccc3c2n1	-23%	-27%	-15%	?	12	?
O=C(CC[C@H]1O[C@@H](n2ccc(=O)[nH]c2=O)[C@H](O)[C@@H]1O)NCCN1CCOCC1	-2%	0%	.	10%	-9	0%
Cc1sc(NC(=O)C2C3CCC(O3)C2C(=O)O)nc1-c1ccc(CC(C)C)cc1 (stereo not drawn)	-29%	15%	-3%	-7%	12	-7%
CCCc1nn2c(-c3ccccc3)nnc2o1	-9%	-1%	.	?	-67*	-16%
O=C(CCCn1c(=O)c2cccn2c2ccccc21)NCc1ccccc1Br	0%	-5%	.	16µM*	.	?
COC(=O)[C@H](C)NC(=O)N1CCC(Cc2ccccc2)CC1	7%	6%	2%	6%	-2	-7%
Cc1c(C(=O)NCc2ccc3c(c2)OCCO3)sc(=O)n1Cc1ccc2c(c1)OCO2	8%	-10%	.	?	-8	?
O=C(Nc1ccn(Cc2ccccc2F)n1)c1ccc(COc2ccc(Br)cc2)cc1	-17%	-47%	-4%	?	-27	11µM*
CCOC(=O)Cn1c(=NC(=O)C(C)C)sc2c(C)cc(C)cc21	1%	3%	-9%	15µM*	31	?
Cc1ccc(-c2cccc(CN3CCN(C4CCN(C(C)C)CC4)C(CCO)C3)c2)o1 (stereo not drawn)	-9%	-31%	1%	7.3µM*	?	?
Clc1ccc(-c2cc(C3CCNCC3)[nH]n2)cc1	4%	-18%	0%	26µM*	?	23µM*
COc1ccc(OC)c2c(=S)c3ccccc3[nH]c12	.	.	.	?	.	24µM*
COc1ccc(C(=O)OCC(=O)Nc2sccc2C(N)=O)cc1OC	18%	1%	0%	?	3	?
CN(C)c1ccc(CNC(=O)C2(C)Cc3c(-c4ccc5c(c4)OCO5)ccnc3O2)cc1 (stereo not drawn)	-22%	-3%	.	3.7µM*	0	4.6µM*
Cc1ccccc1CNCCCSc1nnnn1-c1ccccc1	5%	-12%	.	-27%	.	-23%
Cc1ccc(C)c(NC(=O)CCc2nc3cccnc3n2Cc2cccs2)c1	?	-32%	.	21µM*	.	18µM*
COc1ccccc1CNS(=O)(=O)c1ccc2c(c1)CC(C)N2C(=O)C1CC1 (stereo not drawn)	?	-73%	3%	?	0	?
Cc1onc(-c2ccccc2)c1C(=O)OCC(=O)N(C)c1c(N)n(Cc2ccccc2)c(=O)[nH]c1=O	?	-41%	4%	-1%	-1	-19%
Cn1cc(C(=O)c2ccc(Cl)cc2Cl)cc1C(=O)N/N=C(\N)COc1ccc(Cl)cc1	?	3%	-4%	?	1	?
Cc1ccc(NC(=S)C2=C(O)c3sccc3N(C)S2(=O)=O)cc1	-2%	5%	-2%	?	13	?
CCc1nn(Cc2ccc(Cl)cc2)c(=O)c2cc3cc(C)ccc3n12	?	-21%	.	-2%	.	-26%
SMILES	TGFb inhibitor	HepG2 viability	S-ASM inh	TDP1 cell noCPT	IL1B secr inh	DT40 TDP1 CPT
COc1ccc(-c2ccc(CCC(=O)O)n2CC(C)C)cc1	?	-4%	i	21µM*	38	?
O=C(CCC(=O)N1CCN(c2ccc(Cl)c(Cl)c2)CC1)c1ccccc1	?	-27%	-15%	18µM*	-9	21µM*
C/C(CC(=O)NCc1ccco1)=N\NC(=O)COc1ccc(Cl)cc1Cl	-13%	4%	-1%	21µM*	41	18µM*
Cn1c(/C(C#N)=C/c2ccncc2)nc2ccccc21	-5%	-6%	10%	21µM*	-52*	?
CCOc1ccccc1NC(=O)N1CCc2c(sc(C)c2CC)C1c1ccccc1 (stereo not drawn)	-21%	-22%	.	15µM*	.	?
COc1ccc(N=c2cc(-c3ccc(OC)cc3)oc3ccccc23)cc1	?	-12%	?	23µM*	.	?
COc1cc(C(C[N+](=O)[O-])c2c(C)[nH]c3ccccc23)ccc1O (stereo not drawn)	?	-20%	2%	-18%	-27	-1%
COC(=O)[C@]12CCCCC=C1N(Cc1ccco1)C(=O)[C@H](CC(=O)NCc1cccc(C(F)(F)F)c1)C2	.	.	.	?	-15	?
OCCn1c(SC2CCCCC2)nc2ccccc21	6%	-26%	7%	?	-11	-21%
COc1cc(OC)cc(C2=Cc3ccc(OC)cc3C(CC(C)=O)N2c2ccc(-c3cccs3)cc2)c1 (stereo not drawn)	.	.	.	8.2µM*	0	21µM*
Cc1ccsc1/C=N/NC(=O)c1ccc(-n2cccc2)cc1	11%	-9%	-2%	-7%	0	-9%
Cc1ccc(CCNC(=O)c2ccc(CSc3nc4ccncc4n3Cc3ccc(F)cc3)cc2)cc1	?	-3%	.	16µM*	.	16µM*
CCCCc1ccc(NS(=O)(=O)c2cc3c4c(c2)CC(=O)N4CCC3)cc1	?	-60%	.	12µM*	.	15µM*
